This note sets out measurements from PubChem BioAssay AID651965 (National Center for Advancing Translational Sciences (NCATS), 2013).

Hit rate of the full screen: of about 340,000 compounds, about 6,400 (1.9%) were called active. About 4% were inconclusive and are not listed. This is one part of a sample in which actives are shown more often than they occur. Unmarked numbers belong to inactive results. Calls follow the shape of the dose curve; as a rule, active = well fitted falling curve with a large enough effect; inconclusive = small, poorly fitted or top-dose-only effect; inactive = no such curve, though single readings can be large or run the other way.
Potency is read from the fitted curve at half-maximal effect.

This assay addresses ATP-dependent Clp protease proteolytic subunit (Bacillus subtilis (strain 168)) (UniProt P80244). The assay is described as follows: qHTS Assay for Activators of ClpP. Also: the source files actives as falling curves though it sought activators and does not explain the sign; nearly all actives have a fitted effect of over 65% in size. The following applies: purified B. subtilis ClpP, FRET peptide cleavage, 20 min; series mostly up to 57.5 µM; activity change, negative = active: at the top concentration. The method, boiled down: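 Purified B. subtilis ClpP, 10 microg/mL final in Tris/HCl pH8 with KCl, BSA, glycerol and Tween-20, cleaved an Abz/nitrotyrosine-quenched decapeptide. Fluorescence (ex 320, em 430) was read at 0 and 20 min at room temperature. Delta was normalized to 5.8 microM ADEP and DMSO/no-enzyme controls.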
For `COc1ccc(Cn2ccnc2SCC(=O)NCc2ccco2)cc1`, the “activity change, negative = active” value was -2.28%. On the same count and under the same terms, the figure for `CC1(Oc2ccc(Cl)cc2)CCN(Cc2csc3ccccc23)C1` (centres undefined) is -5.93%. `O=C(Nc1ccc(Cl)cc1)c1csc([C@@H]2O[C@H](CO)[C@H](O)[C@H](O)[C@H]2O)n1`: the “activity change, negative = active” value was 2.06%. On to `CSCCC(C(=O)NC(C)(C)C)n1c(-c2ccccc2)nc2ccccc21` (centres undefined), for which the “activity change, negative = active” value was -7.98%. In the case of `CO[C@H]1O[C@@H]2O[C@@]3(C)CC[C@@H]4[C@@H](C)CC[C@@H]([C@H]1C)[C@@]24OO3`, the “activity change, negative = active” value is 0.445%. Same read-out and setting: the figure for `CN1OC[C@@H]2CN(C(=O)c3ccc(-c4ccccc4)cc3)[C@H](c3ccc(-c4cccc(F)c4)cc3)C[C@@H]21` is -1.14%.

On to `O=C(Nc1ccccc1-c1nnn(CC(=O)N2CCCc3ccccc32)n1)c1cccc(Cl)c1`, for which the Potency was 20 µM (active). Consider `OC(c1ccc(Cl)cc1)c1ncc(-c2ccc(Cl)cc2)[nH]1` (centres undefined), for which the “activity change, negative = active” value is -0.996%. Same read-out and setting: the figure for `CS(=O)(=O)/C(C#N)=C/c1cccn1S(=O)(=O)c1ccc([N+](=O)[O-])cc1` is -2.66%. Regarding `CCc1nc(Nc2ccc3nccnc3c2)c2oc3ccccc3c2n1`, the Potency was 28.2 µM (active). On the same count and under the same terms, the figure for `O=c1oc2ccc(C#CC3(O)CCCCC3)cc2cc1-n1cc(-c2ccsc2)nn1` is 31.6 µM (active); for `[O-][n+]1onc2c1CCc1[nH]c(-c3ccccc3)nc1-2` it is 28.2 µM (active). On to `CNCCCOc1cc2nc(N3CCCN(C)CC3)nc(NC3CCN(C)CC3)c2cc1OC`, for which the “activity change, negative = active” value is 4.09%. As to `CC(C)(C)C(=O)Nc1cccc(-c2ccc[nH]2)n1`, the Potency was 12.6 µM (active). For `COc1ccc(C(=O)Nc2c(Cl)cc(Cl)cc2C(=O)N2CCC(C)CC2)cc1`, the Potency is 15.8 µM (active).

Regarding `CCc1c(C)nc2cc(C)[nH]n2c1=O`, the Potency is 22.4 µM (active).

As to `OC(CBr)CN1CCCCC1` (centres undefined), the “activity change, negative = active” value was 0.573%. With `Cc1ccc(-c2ccc(=O)n(Cc3ccc(F)cc3Cl)n2)cc1`, the “activity change, negative = active” value is 0.44%. Same read-out and setting: the figure for `C=CCn1c(-c2sc(-c3ccccc3)nc2C)n[nH]c1=S` is -0.756%; for `CC(C)(C)C1CCC(=NNC(=O)c2ccc(Br)o2)CC1` (centres undefined) it is -0.0122%; for `O=C1CC(c2ccccc2)CC2=C1C(c1ccco1)n1nc(C(F)(F)F)nc1N2` (centres undefined) it is 4.45%. In the case of `CCOC(=O)c1c(C)c(C(=O)NCCc2ccc(S(N)(=O)=O)cc2)c(C)n1CC`, the “activity change, negative = active” value was -24.6%. On the same count and under the same terms, the figure for `O=C(NCc1ccc2c(c1)OCO2)c1cc(F)c(F)cc1Cl` is 0.908%; for `COc1ccccc1-c1cc(NC(C)=O)c2ncc(-c3ccc(F)cc3)n2c1` it is 4.69%.

`CCOC(=O)C1(C(F)(F)F)N=C(N(C)C)OC(N(C)C)=N1`: the Potency was 15.8 µM (active).

For the compound `CCn1c(=O)c(C(=O)NCc2ccc3c(c2)OCO3)c(O)c2ccccc21`, the “activity change, negative = active” value was -2.41%. On the same count and under the same terms, the figure for `Cc1cccc(CN2CCN(C3CN(Cc4cn(Cc5ccccc5F)nn4)S(=O)(=O)C3)CC2)c1` (centres undefined) is -1.38%; for `COc1cccc(NC(=O)CSc2nnc(-c3cccnc3)o2)c1` it is -1.16%; for `CCn1c2ccccc2c2cc(NC(=O)COC(=O)c3ccccc3Br)ccc21` it is -3.15%. Same read-out and setting: the figure for `Cc1cccc(C(=O)Nc2ccc3c(c2)C(=O)N(CC(C)C)C3=O)c1` is 4.1%; for `CCc1nc2c(OCCOc3ccccc3)cccn2c1N(C)C(=O)c1ccc(OC)cc1` it is -0.66%; for `COc1cccc(CNC(=O)[C@@H]2CCCN2C(=O)[C@@H]2CCCN2C(=O)c2ccccc2)c1` it is -3.48%. Regarding `Cc1cccc(CN2Cc3cccc4c3[C@H](C=CC4)CC2=S)c1`, the “activity change, negative = active” value was -3.52%. Still for that read-out and setting: the figure for `OCCNc1ncnc2oc(-c3ccco3)c(-c3ccco3)c12` is 4.8%. Consider `NC(c1ccccc1)c1csc(NC(=O)Nc2cccc(C(F)(F)F)c2)n1` (centres undefined), for which the “activity change, negative = active” value was -2.47%. Same read-out and setting: the figure for `Cc1[nH]c2ccccc2c1C(=O)c1cc([C@H](NC(=O)OC(C)(C)C)C(C)C)sc1N` is -1.88%. On the same count and under the same terms, the figure for `COc1cccc(-c2cc3nc(NCc4ccccc4OC)n(C)c(=O)c3s2)c1` is 4.47%. On the same count and under the same terms, the figure for `CN(CC(=O)O)C(=O)c1ccccc1` is 1.88%. Take `O=C(Nc1ccc(N2CCOCC2)cc1)c1cccc2c(-c3ccc(F)c(F)c3)coc12`: the “activity change, negative = active” value is 24.2%.

Consider `CC1Cc2[nH][nH]c(=O)c2C(C2CC2)O1` (centres undefined), for which the “activity change, negative = active” value is 0.813%. Still for that read-out and setting: the figure for `O=C1NC[C@H](CCCCN2C[C@H](Cc3ccccc3)N(Cc3ccccc3)C(=O)C2=O)N(CCc2ccc(O)cc2)C1=O` is 1.04%; for `O=C(Nc1ccc2c(c1)OCCO2)C(C1CC1)N1CCC(Cc2ccccc2)CC1` (centres undefined) it is -0.169%.

For the compound `Cc1ccc(-n2nc(CO)c(C(=O)NCCc3ccccc3)n2)cc1`, the Potency is 10 µM (active).

Take `Nc1ccccc1-c1nc2ccncc2[nH]1`: the “activity change, negative = active” value is 3.69%. The same measure, in the same setting: the figure for `CC(CN1CCOCC1)OC(=O)c1ccc(C(C)(C)C)cc1` (centres undefined) is -2.55%. Consider `OCC1OC(n2cnc3c(N4CCCC4)ncnc32)C(O)C1O` (centres undefined), for which the “activity change, negative = active” value is 0.893%. With `COc1ccc(C2=Nc3cc(C)ccc3OC2)cc1`, the Potency was 28.2 µM (active).

In the case of `CCCNC(=O)c1ccc(N2CCC3(CC2)CC(c2cccc(Br)c2)=NO3)c(NC(=O)c2ccco2)c1`, the “activity change, negative = active” value was -27.6%. On the same count and under the same terms, the figure for `O=C(NNc1nc(N2CCCC2)nc(N2CCCC2)n1)c1ccccc1` is 0.913%.
